Sa RN4220 lethal = S. aureus RN4220 growth inhibition; OD600, 16 h; inhibition, % (no concentration beside the values); actives 0.33% (n = 330,000); in the data active = inhibition above about 85%;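 also: plate controls were untreated cells for no effect and reference antibiotic for full effect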
Mtb bLac sens = beta-lactam sensitization of Mtb H37Rv | M. tuberculosis H37Rv growth with meropenem, percent inhibition | inhibition, % at 25 µM | actives 0.27% (n = 330,000); call rule not given here;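 also: growth measured after seven days incubation then overnight dye step; 0% = bacteria only wells and 100% = bacteria with antibiotic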
ugtP null kill = kills S. aureus RN4220 lacking UgtP. S. aureus RN4220 ugtP deletion, OD600 growth, 16 h. growth inhibition, % (no concentration beside the values). actives 0.54% (n = 330,000). AID 1259309; in the data active = growth inhibition above about 68%;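 also: plate controls were untreated wells for no effect and antibiotic for full effect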
PfHsp40 yeast = compounds rescuing yeast from Plasmodium falciparum HSP40 toxicity; S. cerevisiae expressing PfHsp40, growth rescue, ATP luminescence; growth rescue, % at 12.5 µM; actives 0.68% (n = 340,000); in the data active = growth rescue above about 28%, passing the limit was not always enough;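 also: yeast W303a lacking pdr1 and pdr3 grown in galactose medium; growth measured after three days at 30 °C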
BH1578 lux ind = quorum light induction in luxS cqsA deficient V. cholerae; activation, % at 18.7 µM; V. cholerae BH1578 lux reporter, luminescence, 6 h; AID 588436; actives 0.16% (n = 350,000); in the data active = activation mostly above about 9.7%, no sharp cut-off
Active calls of the source: *; i = inactive; x = not tested or not shown. Hits are enriched below; roughly 1.2% of the tested compounds scored in any of these assays.

SMILES	Sa RN4220 lethal	Mtb bLac sens	ugtP null kill	PfHsp40 yeast	BH1578 lux ind
CC(C)c1ccc(C=c2sc3n(c2=O)C(N)=C(C#N)C(c2ccc(C(C)C)cc2)C=3C(N)=O)cc1 (stereo unspecified)	-1.4	x	-1.3	x	x
C#CCOCCOCCOCCNc1nc(N2CCN(C(=O)[C@H]([C@@H](C)CC)n3cc(CCC(=O)O)nn3)CC2)nc(N2CCN(C(=O)[C@H](CCCCN)n3cc(CCCC)nn3)CC2)n1	x	x	x	-2.3	-0.8
CCOC(=O)c1cnc(-n2nc(C)cc2C)nc1NC1CCCCC1	12.8	85.1	-8.0	91.8*	0.7
Cc1ccc(NC(=O)c2ccccc2NS(=O)(=O)c2ccc(Cl)s2)cc1	80.6	7.2	90.4*	80.1*	-0.2
CCN(CC)c1ccc(C=NNC(=O)c2cccc(N3CCCC3=O)c2)cc1	1.1	x	-3.4	x	x
CC(C)C[C@@H]1CN=C(N)N1C[C@@H]1CCCN1C[C@H](C)N1C[C@@H](Cc2ccccc2)N(CCc2ccc(Cl)c(Cl)c2)C1=N	x	99.6	x	-0.1	i
Oc1c(Cl)cc(Cl)cc1/C=N/NC(=S)NC1CC2C=CC1C2 (stereo unspecified)	x	72.8	x	132.5*	i
c1ccc(Nc2nc(-c3ccccn3)cs2)cc1	6.7	99.1	-8.0	316.9*	5.9
CC(=O)NC(=S)NNC(=O)CCc1ccccc1	8.2	-7.3	8.5	-1.2	i
O=C(Cn1c(=O)[nH]c2ccsc2c1=O)NC1CCCCC1	-0.7	-9.8	-0.9	-0.5	-0.3
c1ccc2c(c1)nc1n2CCN1CCN1CCCC1	8.0	-12.2	11.4	44.1*	-0.9
Nc1cc(Cl)ccc1Oc1ccc2ccccc2c1	-4.0	x	94.9*	8.8	-0.3
O=C1CCN(Cc2ccccc2)CCN1C(CSc1ccccc1)c1ccccc1 (stereo unspecified)	6.6	x	-4.1	x	x
CC(C)NC(=O)N(C)CC1Oc2c(NS(=O)(=O)c3ccccc3)cccc2C(=O)N(C(C)CO)CC1C (stereo unspecified)	2.9	x	-9.0	x	x
CC1(C)C(=S)N(Cc2ccccc2)c2ccccc21	-3.8	29.6	86.0*	-1.2	i
CCc1ccc(OCC(=O)Nc2cccc3c2CCCC3)cc1	24.8	46.6	98.9*	8.4	-0.3
C#CCOCCOCCOCCNc1nc(N2CCN(C(=O)[C@H](Cc3cc4ccccc4[nH]3)n3cc([C@@H](N)C(C)CC)nn3)CC2)nc(N2CCN(C(=O)[C@H](CCCCN)n3cc([C@@H](N)CO)nn3)CC2)n1 (stereo partly specified)	-12.1	59.4	-2.3	x	x
Cc1ccccc1OCC(=O)NN=Cc1cccn1C	-1.5	x	4.9	x	x
COCCNC(=S)N1CCC(C(=O)c2ccc(C)cc2)CC1	5.9	-9.8	7.6	48.1*	i
O=C(Nc1nnc(SCc2ccc(F)cc2)s1)c1cccnc1Cl	-5.7	26.5	5.3	-1.3	0.3
O=C(Cn1nc2ccccc2n1)NN=Cc1cc([N+](=O)[O-])ccc1O	95.4*	x	87.7*	x	x
O=S(=O)(NC1CC(NS(=O)(=O)OCC(Cl)(Cl)Cl)C2CCCCC12)OCC(Cl)(Cl)Cl (stereo unspecified)	100.8*	-14.6	95.1*	-0.2	i
O=[N+]([O-])c1ncccc1OCc1ccc(-c2ccccc2)cc1	-1.1	34.2	89.1*	0.5	-0.4
CCC[C@@H]1C[C@@H](C(=O)NC(C(C)Cl)[C@H]2O[C@H](SC)[C@H](O)[C@@H](O)[C@H]2O)N(C)C1 (stereo partly specified)	x	77.9	x	-0.2	-0.7
CCOc1ccc(NC(=S)NNC(=O)CC(C)O)cc1 (stereo unspecified)	3.5	5.5	0.6	-0.7	-0.3
SMILES	Sa RN4220 lethal	Mtb bLac sens	ugtP null kill	PfHsp40 yeast	BH1578 lux ind
C(=N/N1CCN(c2ccccc2)CC1)/c1ccncc1	x	11.5	x	164.1*	i
Cn1cnc([N+](=O)[O-])c1Oc1cccc2ccccc12	8.9	93.2	-3.3	-1.2	-0.3
Cc1cc2c(cc1C)CSC(c1ccccc1O)SC2	-2.9	42.0	-19.6	11.9	-0.3
c1ccc(-c2noc(-c3ccccc3-c3ccccc3)n2)cc1	-8.8	16.6	94.9*	1.3	i
CCSC1=NC(=Cc2ccccc2)C(=O)N1	9.9	x	1.1	x	x
O=C(C1CCCCC1)N1CCc2ccccc21	4.2	-2.5	4.3	-1.2	i
CC(C)(C)c1cc(CCC(=O)NNC(=S)NC(=O)c2ccccc2)cc(C(C)(C)C)c1O	64.4	13.5	88.9*	507.5*	-0.3
COc1ccc(S(=O)(=O)Nc2ccc3ccccc3c2)cc1C	-1.1	-17.7	19.9	31.4*	-0.2
O=C(CCc1ccccc1)NNC(=S)NC(=O)c1ccccc1	40.2	96.9	8.9	314.2*	-0.7
O=C(NNc1ccccc1)c1ccccc1	2.2	x	3.1	2.0	i
